{"source": "the supplement of paper PMC9177965", "note": "Several values for one entry are separate records, joined by “and”; a condition that tells them apart may be missing. Identical values can stand only once."}
{"test_system": "HT29 RNF43 G659fs (RNF43 659mut, CRISPR-edited)", "assay": "cell viability activity relative to DMSO (negative = inhibition); higher = more viable cells (less growth inhibition)", "details": "5 µM; 96 h", "method": "(§1)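 Broad Repurposing Library primary screen at a single dose of 5 uM. HT29 sg-Ctrl and HT29 RNF43 G659fs CRISPR-edited isogenic cells were seeded at 2500 cells/well in 384-well plates in duplicate and treated for 96 h. Viability was read by CellTiter-Glo and reported as % activity relative to DMSO, with MG132 as the positive control (negative = growth inhibition).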"}
{"smiles": "CC[C@@H]1C(=O)N(C)c2cnc(Nc3ccc(C(=O)N[C@H]4CC[C@H](N5CCN(CC6CC6)CC5)CC4)cc3OC)nc2N1C(C)C", "cell viability activity": "-66.4%"}
{"smiles": "C[C@@H]1COCCN1c1cc(=O)n2c(n1)N(Cc1cncc(Cl)c1)[C@H](C(F)(F)F)CC2", "cell viability activity": "-57.9%"}
{"smiles": "COc1c/c(=C2\\C=c3ccccc3=N2)[nH]/c1=C\\c1[nH]c(C)cc1C", "cell viability activity": "-93.8%"}
{"smiles": "C=C1/C(=C\\C=C2/CCC[C@]3(C)[C@@H]([C@H](C)CCCC(C)C)CC[C@@H]23)C[C@@H](O)C[C@@H]1O", "cell viability activity": "-54.3%"}
{"smiles": "Fc1ccc(-n2cc(CCCCN3CCC4(CC3)OCc3ccccc34)c3ccccc32)cc1", "cell viability activity": "-70.6%"}
{"smiles": "Clc1ccccc1CNCC1CCC(CNCc2ccccc2Cl)CC1", "note": "(centres undefined)", "cell viability activity": "-26.3%"}
{"smiles": "CCN(CC)CCOc1ccc(Nc2ncc3cc(-c4c(Cl)cccc4Cl)c(=O)n(C)c3n2)cc1", "cell viability activity": "-86.7%"}
{"smiles": "Cc1cc(Nc2ccc(NC(=O)c3ccc(Nc4ccnc5ccccc45)cc3)cc2)nc(N)n1", "cell viability activity": "-91%"}
{"smiles": "CC[C@H](CC#N)OC(=O)N[C@@H](C)c1cccc(NC(=O)Nc2ccc(-c3cnco3)c(OC)c2)c1", "cell viability activity": "-66.2%"}
{"smiles": "CC[C@H](CO)Nc1nc(NCc2ccc(-c3ccccn3)cc2)c2ncn(C(C)C)c2n1", "cell viability activity": "-92%"}
{"smiles": "Cc1nc(-c2cn3c(n2)-c2ccc(-c4cnn(C(C)(C)C(N)=O)c4)cc2OCC3)n(C(C)C)n1", "cell viability activity": "-53.2%"}
{"smiles": "O=C(O)/C=C/c1ccc(O)c(O)c1", "cell viability activity": "-66.6%"}
{"smiles": "CC(=O)N(O)CCCCCNC(=O)CCC(=O)N(O)CCCCCNC(=O)CCC(=O)N(O)CCCCCN", "cell viability activity": "-56.3%"}
{"smiles": "Cc1cc(C2CCCCC2)n(O)c(=O)c1", "cell viability activity": "-85.1%"}
{"smiles": "CC(C)OC(=O)OCOP(=O)(CO[C@H](C)Cn1cnc2c(N)ncnc21)OCOC(=O)OC(C)C", "cell viability activity": "-26.8%"}
{"smiles": "COc1ncc(-c2ccc3nccc(-c4ccnnc4)c3c2)cc1NS(=O)(=O)c1ccc(F)cc1F", "cell viability activity": "-93.8%"}
{"smiles": "CCCCC(=O)O[C@H]1CC[C@H]2[C@@H]3CCc4cc(O)ccc4[C@H]3CC[C@]12C", "cell viability activity": "-22.9%"}
{"smiles": "CC1(C)CC(Oc2ccc(-c3ccc(-c4cn[nH]c4)cc3O)nn2)CC(C)(C)N1", "cell viability activity": "-77%"}
{"smiles": "CC(=O)Nc1nc(C)c(-c2ccc(Cl)c(S(=O)(=O)NCCO)c2)s1", "cell viability activity": "-53.2%"}
{"smiles": "Nc1ncn([C@@H]2O[C@H](CO)[C@@H](O)[C@H]2O)c(=O)n1", "cell viability activity": "-24.4%"}
{"smiles": "CCCC[C@H](NC(C)=O)C(=O)N[C@H]1CC(=O)NCCCC[C@@H](C(=O)O)NC(=O)[C@H](Cc2c[nH]c3ccccc23)NC(=O)[C@H](CCCNC(=N)N)NC(=O)[C@@H](Cc2ccccc2)NC(=O)[C@H](Cc2c[nH]cn2)NC1=O", "cell viability activity": "-42.1%"}
{"smiles": "CON(C)C(=O)N1N=C(c2cc(F)ccc2F)S[C@@]1(CCCN)c1ccccc1", "cell viability activity": "-73.8%"}
{"smiles": "CC(=O)c1ccc2c(c1)[C@@H]1C=CC[C@@H]1[C@H](c1cc3c(cc1Br)OCO3)N2", "cell viability activity": "-69.9%"}
{"smiles": "CCS(=O)(=O)c1cccc(-c2cc(C(=O)NC3CCN(C)CC3)c(C)c3[nH]c4ncc(C)cc4c23)c1", "cell viability activity": "-90.1%"}
{"smiles": "Cn1ccc2cc(NC(=O)Nc3cccnc3)ccc21", "cell viability activity": "-29.2%"}
{"smiles": "COc1cc(C(=O)NC2CCN(C)CC2)c(F)cc1Nc1ncc2c(n1)N(C1CCCC1)CC(F)(F)C(=O)N2C", "cell viability activity": "-65.9%"}
{"smiles": "Oc1c(Cl)cc(Cl)c(Cl)c1Cc1c(O)c(Cl)cc(Cl)c1Cl", "cell viability activity": "-49%"}
{"smiles": "CN1CCN(c2ccc(OC(F)(F)F)c(Nc3ncc4c(n3)-c3c(c(C(N)=O)nn3CCO)CC4)c2)CC1", "cell viability activity": "-69%"}
{"smiles": "COC[C@H](NC(=O)c1cnc(C)s1)C(=O)N[C@@H](COC)C(=O)N[C@@H](Cc1ccccc1)C(=O)[C@@]1(C)CO1", "cell viability activity": "-95.3%"}
{"smiles": "COc1cc(F)c(F)c(Nc2ccc(I)cc2F)c1NS(=O)(=O)C1(C[C@H](O)CO)CC1", "cell viability activity": "-74.1%"}
{"smiles": "OCCNCCCOc1cccc(Cl)c1Cl", "cell viability activity": "-45.4%"}
{"smiles": "COc1cccc2c1C(=O)c1c(O)c3c(c(O)c1C2=O)C[C@@](O)(C(C)=O)C[C@@H]3O[C@H]1C[C@H](N)[C@H](O)[C@H](C)O1", "cell viability activity": "-97.7% and -94% and -93.6%"}
{"smiles": "CN[C@@H]1C[C@H]2O[C@@](C)([C@@H]1OC)n1c3ccccc3c3c4c(c5c6ccccc6n2c5c31)C(=O)N[C@H]4O", "cell viability activity": "-88.9%"}
{"smiles": "CO[C@H]1C(=O)[C@]2(C)[C@@H](OC)C[C@H]3OC[C@@]3(OC(C)=O)[C@H]2[C@H](OC(=O)c2ccccc2)[C@]2(O)C[C@H](OC(=O)[C@H](O)[C@@H](NC(=O)OC(C)(C)C)c3ccccc3)C(C)=C1C2(C)C", "cell viability activity": "-45%"}
{"smiles": "COc1cc(N2CCC(N3CCN(C)CC3)CC2)ccc1Nc1ncnc(Nc2ccccc2S(=O)(=O)C(C)C)n1", "cell viability activity": "-33.3%"}
{"smiles": "CCCCCCCCN=c1ccn(CCCCCCCCCCn2ccc(=NCCCCCCCC)cc2)cc1", "cell viability activity": "-94.6%"}
{"smiles": "COC(=O)Nc1nc2ccc(SC(C)C)cc2[nH]1", "cell viability activity": "-43.7%"}
{"test_system": "HT29 sg-Ctrl (RNF43 wildtype)", "assay": "cell viability activity relative to DMSO (negative = inhibition); higher = more viable cells (less growth inhibition)", "details": "5 µM; 96 h", "method": "as §1"}
{"smiles": "CC[C@@H]1C(=O)N(C)c2cnc(Nc3ccc(C(=O)N[C@H]4CC[C@H](N5CCN(CC6CC6)CC5)CC4)cc3OC)nc2N1C(C)C", "cell viability activity": "-77.9%"}
{"smiles": "C[C@@H]1COCCN1c1cc(=O)n2c(n1)N(Cc1cncc(Cl)c1)[C@H](C(F)(F)F)CC2", "cell viability activity": "1.22%"}
{"smiles": "COc1c/c(=C2\\C=c3ccccc3=N2)[nH]/c1=C\\c1[nH]c(C)cc1C", "cell viability activity": "-88.7%"}
{"smiles": "C=C1/C(=C\\C=C2/CCC[C@]3(C)[C@@H]([C@H](C)CCCC(C)C)CC[C@@H]23)C[C@@H](O)C[C@@H]1O", "cell viability activity": "-70%"}
{"smiles": "Fc1ccc(-n2cc(CCCCN3CCC4(CC3)OCc3ccccc34)c3ccccc32)cc1", "cell viability activity": "-62.5%"}
{"smiles": "Clc1ccccc1CNCC1CCC(CNCc2ccccc2Cl)CC1", "note": "(centres undefined)", "cell viability activity": "-19.9%"}
{"smiles": "CCN(CC)CCOc1ccc(Nc2ncc3cc(-c4c(Cl)cccc4Cl)c(=O)n(C)c3n2)cc1", "cell viability activity": "-80.3%"}
{"smiles": "Cc1cc(Nc2ccc(NC(=O)c3ccc(Nc4ccnc5ccccc45)cc3)cc2)nc(N)n1", "cell viability activity": "-93.7%"}
{"smiles": "CC[C@H](CC#N)OC(=O)N[C@@H](C)c1cccc(NC(=O)Nc2ccc(-c3cnco3)c(OC)c2)c1", "cell viability activity": "-55.9%"}
{"smiles": "CC[C@H](CO)Nc1nc(NCc2ccc(-c3ccccn3)cc2)c2ncn(C(C)C)c2n1", "cell viability activity": "-92.1%"}
{"smiles": "Cc1nc(-c2cn3c(n2)-c2ccc(-c4cnn(C(C)(C)C(N)=O)c4)cc2OCC3)n(C(C)C)n1", "cell viability activity": "-48.5%"}
{"smiles": "O=C(O)/C=C/c1ccc(O)c(O)c1", "cell viability activity": "-80.2%"}
{"smiles": "CC(=O)N(O)CCCCCNC(=O)CCC(=O)N(O)CCCCCNC(=O)CCC(=O)N(O)CCCCCN", "cell viability activity": "-45%"}
{"smiles": "Cc1cc(C2CCCCC2)n(O)c(=O)c1", "cell viability activity": "-83.4%"}
{"smiles": "CC(C)OC(=O)OCOP(=O)(CO[C@H](C)Cn1cnc2c(N)ncnc21)OCOC(=O)OC(C)C", "cell viability activity": "-48.3%"}
{"smiles": "COc1ncc(-c2ccc3nccc(-c4ccnnc4)c3c2)cc1NS(=O)(=O)c1ccc(F)cc1F", "cell viability activity": "-89.3%"}
{"smiles": "CCCCC(=O)O[C@H]1CC[C@H]2[C@@H]3CCc4cc(O)ccc4[C@H]3CC[C@]12C", "cell viability activity": "-32.5%"}
{"smiles": "CC1(C)CC(Oc2ccc(-c3ccc(-c4cn[nH]c4)cc3O)nn2)CC(C)(C)N1", "cell viability activity": "-89.2%"}
{"smiles": "CC(=O)Nc1nc(C)c(-c2ccc(Cl)c(S(=O)(=O)NCCO)c2)s1", "cell viability activity": "-38.4%"}
{"smiles": "Nc1ncn([C@@H]2O[C@H](CO)[C@@H](O)[C@H]2O)c(=O)n1", "cell viability activity": "-7.11%"}
{"smiles": "CCCC[C@H](NC(C)=O)C(=O)N[C@H]1CC(=O)NCCCC[C@@H](C(=O)O)NC(=O)[C@H](Cc2c[nH]c3ccccc23)NC(=O)[C@H](CCCNC(=N)N)NC(=O)[C@@H](Cc2ccccc2)NC(=O)[C@H](Cc2c[nH]cn2)NC1=O", "cell viability activity": "-7.64%"}
{"smiles": "CON(C)C(=O)N1N=C(c2cc(F)ccc2F)S[C@@]1(CCCN)c1ccccc1", "cell viability activity": "-69.7%"}
{"smiles": "CC(=O)c1ccc2c(c1)[C@@H]1C=CC[C@@H]1[C@H](c1cc3c(cc1Br)OCO3)N2", "cell viability activity": "-56.9%"}
{"smiles": "CCS(=O)(=O)c1cccc(-c2cc(C(=O)NC3CCN(C)CC3)c(C)c3[nH]c4ncc(C)cc4c23)c1", "cell viability activity": "-85.9%"}
{"smiles": "Cn1ccc2cc(NC(=O)Nc3cccnc3)ccc21", "cell viability activity": "-52%"}
{"smiles": "COc1cc(C(=O)NC2CCN(C)CC2)c(F)cc1Nc1ncc2c(n1)N(C1CCCC1)CC(F)(F)C(=O)N2C", "cell viability activity": "-68.1%"}
{"smiles": "Oc1c(Cl)cc(Cl)c(Cl)c1Cc1c(O)c(Cl)cc(Cl)c1Cl", "cell viability activity": "-40.9%"}
{"smiles": "CN1CCN(c2ccc(OC(F)(F)F)c(Nc3ncc4c(n3)-c3c(c(C(N)=O)nn3CCO)CC4)c2)CC1", "cell viability activity": "-82.8%"}
{"smiles": "COC[C@H](NC(=O)c1cnc(C)s1)C(=O)N[C@@H](COC)C(=O)N[C@@H](Cc1ccccc1)C(=O)[C@@]1(C)CO1", "cell viability activity": "-93.6%"}
{"smiles": "COc1cc(F)c(F)c(Nc2ccc(I)cc2F)c1NS(=O)(=O)C1(C[C@H](O)CO)CC1", "cell viability activity": "-78.3%"}
{"smiles": "OCCNCCCOc1cccc(Cl)c1Cl", "cell viability activity": "-43.2%"}
{"smiles": "COc1cccc2c1C(=O)c1c(O)c3c(c(O)c1C2=O)C[C@@](O)(C(C)=O)C[C@@H]3O[C@H]1C[C@H](N)[C@H](O)[C@H](C)O1", "cell viability activity": "-96.9% and -95.8% and -96%"}
{"smiles": "CN[C@@H]1C[C@H]2O[C@@](C)([C@@H]1OC)n1c3ccccc3c3c4c(c5c6ccccc6n2c5c31)C(=O)N[C@H]4O", "cell viability activity": "-91.7%"}
{"smiles": "CO[C@H]1C(=O)[C@]2(C)[C@@H](OC)C[C@H]3OC[C@@]3(OC(C)=O)[C@H]2[C@H](OC(=O)c2ccccc2)[C@]2(O)C[C@H](OC(=O)[C@H](O)[C@@H](NC(=O)OC(C)(C)C)c3ccccc3)C(C)=C1C2(C)C", "cell viability activity": "-50.5%"}
{"smiles": "COc1cc(N2CCC(N3CCN(C)CC3)CC2)ccc1Nc1ncnc(Nc2ccccc2S(=O)(=O)C(C)C)n1", "cell viability activity": "-27.7%"}
{"smiles": "CCCCCCCCN=c1ccn(CCCCCCCCCCn2ccc(=NCCCCCCCC)cc2)cc1", "cell viability activity": "-92.1%"}
{"smiles": "COC(=O)Nc1nc2ccc(SC(C)C)cc2[nH]1", "cell viability activity": "-5.83%"}
